Test systems include NCI-H23 lung; NCI-H322M lung; HOP-62 NSCLC; NCI-H460 lung; HOP-92 NSCLC; NCI-H522 lung; A549/ATCC NSCLC; 786-0 renal; COLO 205 colon; DU-145 prostate; K-562 leukemia; MALME-3M melanoma; MDA-MB-231 breast; RXF 393 renal; SF-268 CNS; SF-295 CNS; SF-539 CNS; UACC-257 melanoma; M14 melanoma; NCI-H226 lung.
What all share (assay): NCI-60 one-dose screen, 48 h (100 = growth as untreated, 0 = no growth, -100 = all killed)
What all share (conditions): 10 µM unless noted

About 83,000 compounds went through this panel and 20% of them were active in at least one assay; those are over-represented in the sample as a whole.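 Results are percent growth after 48 hours of single-concentration exposure. 100 means growth as in untreated cells, lower positive values show inhibition; negative values down to -100 show cell death.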 Unmarked numbers belong to inactive results. Calls of active or inactive are those of the source. The calls were made as follows: active = growth percent below 10; inactive = the rest.

With `CCCCn1c(=O)c(/C=C/C(=O)/C=C/c2cc3ccccc3n(CCCC)c2=O)cc2ccccc21`, the growth is -7.39% (active) in the experiment with NCI-H23 lung; 49.6% in the experiment on NCI-H322M lung; 49% in the experiment on HOP-62 NSCLC; 5.91% (active) in the experiment with NCI-H460 lung; 64.4% in the experiment on HOP-92 NSCLC; 5.74% (active) with NCI-H522 lung. Besides, the growth was -0.936% (active) with A549/ATCC NSCLC; -63% (active) in the experiment with 786-0 renal; -22% (active) in the experiment on COLO 205 colon; -7.95% (active) in the experiment with DU-145 prostate; 3.37% (active) in the experiment with K-562 leukemia; 8.02% (active) in the experiment on MALME-3M melanoma. The growth in the experiment on MDA-MB-231 breast is -18.8% (active); with RXF 393 renal, -89.9% (active); in the experiment with SF-268 CNS it was 7.91% (active); with SF-295 CNS, 3.65% (active); in the experiment with SF-539 CNS, -7.12% (active); in the experiment on UACC-257 melanoma, -24% (active). Moreover, the growth with M14 melanoma is -29.9% (active).

Consider `O=C1NN(c2ccccc2)C(c2ccc3c(c2)OCO3)N2CCC[C@@H]12` (stereo partly specified), for which the growth was 105% in the experiment with NCI-H226 lung; 88.3% with NCI-H322M lung; 91.4% in the experiment on HOP-62 NSCLC; 106% with NCI-H460 lung; 107% in the experiment on HOP-92 NSCLC; 70.1% with NCI-H522 lung. Further, the growth with A549/ATCC NSCLC was 97.9%; in the experiment on 786-0 renal it was 98.2%; in the experiment on COLO 205 colon it was 104%; in the experiment with DU-145 prostate, 101%; in the experiment on K-562 leukemia, 93.8%; in the experiment with MALME-3M melanoma, 94.9%. For the same compound, the growth with MDA-MB-231 breast is 105%; with RXF 393 renal, 117%; in the experiment with SF-268 CNS, 94%; with SF-295 CNS, 103%; in the experiment on SF-539 CNS it was 111%; in the experiment with UACC-257 melanoma it was 99.2%. The growth in the experiment on M14 melanoma is 96.6%.

On to `COc1ccc(/C=C(/C(=O)N2CCN(Cc3ccccc3)CC2)c2cc(OC)c(OC)c(OC)c2)cc1O`, for which the growth in the experiment on NCI-H226 lung was 81.7%; in the experiment with NCI-H322M lung, 91.2%; in the experiment on HOP-62 NSCLC, 74.2%; in the experiment with NCI-H460 lung, 58.4%; in the experiment on HOP-92 NSCLC, 44.3%; in the experiment on NCI-H522 lung, 44.8%. The growth with A549/ATCC NSCLC is 68%; in the experiment with 786-0 renal it was 87.6%; in the experiment with COLO 205 colon, 110%; with DU-145 prostate, 82.3%; in the experiment with K-562 leukemia, 23.1%; in the experiment with MALME-3M melanoma it was 65.8%. The growth in the experiment with MDA-MB-231 breast is 76.9%; in the experiment on RXF 393 renal, 62.3%; in the experiment with SF-268 CNS, 72.6%; with SF-295 CNS it was 82.8%; with SF-539 CNS it was 55.7%; in the experiment on UACC-257 melanoma, 54.7%. In addition, in the experiment on M14 melanoma, the growth is 38%.

With `Nc1c(C(=O)Nc2ccccn2)sc2nc3c(cc12)CCCCCC3`, the growth with NCI-H226 lung is 42.1%; in the experiment with NCI-H322M lung, 33%; in the experiment with HOP-62 NSCLC it was 17.8%; in the experiment on NCI-H460 lung, 6.37% (active); in the experiment on HOP-92 NSCLC it was 30.8%; in the experiment with NCI-H522 lung, 6.47% (active). For the same compound, the growth in the experiment on A549/ATCC NSCLC is 14.1%; with 786-0 renal it was 10.7%; in the experiment with COLO 205 colon it was 8.74% (active); in the experiment with DU-145 prostate, 11.4%; in the experiment on K-562 leukemia it was 7.85% (active); in the experiment on MALME-3M melanoma, 20.7%. In addition, the growth in the experiment with MDA-MB-231 breast was 49.4%; with RXF 393 renal, -8.82% (active); in the experiment on SF-268 CNS it was 35.6%; in the experiment with SF-295 CNS, 0.944% (active); in the experiment on SF-539 CNS it was 6.92% (active); in the experiment on UACC-257 melanoma it was 49.5%. Also, the growth with M14 melanoma is 7.38% (active).

Turning to `CCOc1ccc(C2N(c3cc(OC)c(OC)c(OC)c3)C(=O)C2(F)F)cc1` (stereo unspecified), the growth is 67.2% with NCI-H322M lung; 40.8% in the experiment with HOP-62 NSCLC; 12.7% in the experiment on NCI-H460 lung; 55.6% in the experiment on HOP-92 NSCLC; 19.3% with NCI-H522 lung; 33.6% in the experiment on A549/ATCC NSCLC. Moreover, the growth with 786-0 renal was 64.7%; in the experiment on COLO 205 colon, 10.8%; in the experiment with DU-145 prostate, 30.1%; in the experiment with K-562 leukemia it was 8.49% (active); in the experiment with MALME-3M melanoma, 63.1%; in the experiment with MDA-MB-231 breast, 46.1%. Besides, the growth in the experiment on RXF 393 renal is 54.2%; with SF-268 CNS it was 52.4%; in the experiment on SF-295 CNS, 56.3%; in the experiment on SF-539 CNS, 10.8%; with UACC-257 melanoma it was 58.7%; with M14 melanoma it was 27.5%.

With `COC(=O)CCc1n(Cc2ccc3ccccc3c2)c2ccccc2[n+]1Cc1ccc2ccccc2c1`, the growth with NCI-H226 lung is 17.7%; in the experiment with NCI-H322M lung it was 36.6%; with HOP-62 NSCLC, 19%; in the experiment with NCI-H460 lung, 6.29% (active); in the experiment on HOP-92 NSCLC, -34.4% (active); in the experiment with NCI-H522 lung it was -29.4% (active). Moreover, the growth with A549/ATCC NSCLC was 38.3%; with 786-0 renal, 15.4%; in the experiment with COLO 205 colon, -57.3% (active); with DU-145 prostate, 28%; in the experiment on K-562 leukemia it was 9.25% (active); with MALME-3M melanoma, -34.5% (active). In addition, the growth in the experiment on MDA-MB-231 breast is -39.4% (active); with RXF 393 renal, 23.7%; in the experiment on SF-268 CNS it was 12.1%; in the experiment on SF-295 CNS it was 13.1%; in the experiment with SF-539 CNS it was 16.3%; in the experiment with UACC-257 melanoma, -28.2% (active). In addition, the growth in the experiment with M14 melanoma is -25.5% (active).

On to `C[C@H]1[C@H](C)CC[C@]2(C(=O)OCCCC[P+](c3ccccc3)(c3ccccc3)c3ccccc3)CC[C@]3(C)C(=CC[C@@H]4[C@@]5(C)CC[C@H](OC(=O)C(Cl)Cl)C(C)(C)[C@@H]5CC[C@]43C)[C@H]12`, for which the growth in the experiment on NCI-H226 lung was -78.8% (active); with NCI-H322M lung it was -10.6% (active); with HOP-62 NSCLC it was -65% (active); in the experiment with NCI-H460 lung, -83.8% (active); with HOP-92 NSCLC, -70.1% (active); in the experiment on NCI-H522 lung, -55% (active). The growth was -41.9% (active) with A549/ATCC NSCLC; -83.5% (active) in the experiment with 786-0 renal; -84.9% (active) in the experiment on COLO 205 colon; -35.2% (active) in the experiment on DU-145 prostate; -57.4% (active) with K-562 leukemia; -85.2% (active) with MALME-3M melanoma. The growth is -68.8% (active) in the experiment on MDA-MB-231 breast; -91.4% (active) in the experiment with RXF 393 renal; -31.8% (active) with SF-268 CNS; -77.9% (active) with SF-295 CNS; -78.8% (active) with SF-539 CNS; -78.9% (active) in the experiment with UACC-257 melanoma. The growth with M14 melanoma is -82.7% (active).

Turning to `FC(F)(F)c1ccc2c(Nc3cccc(C4CC(c5ccccc5)=NN4c4ccc(Cl)cc4)c3)ccnc2c1` (stereo unspecified), the growth was 68.1% with NCI-H226 lung; 68.7% with NCI-H322M lung; 60.2% with HOP-62 NSCLC; 59.1% with NCI-H460 lung; 47.5% with HOP-92 NSCLC; 50.2% in the experiment with NCI-H522 lung. Further, the growth with A549/ATCC NSCLC is 72.4%; in the experiment with 786-0 renal, 77.1%; with COLO 205 colon, 58.1%; in the experiment on DU-145 prostate, 47.7%; in the experiment with K-562 leukemia it was 6.6% (active); in the experiment with MALME-3M melanoma it was 83%. Further, the growth in the experiment with MDA-MB-231 breast is 68%; in the experiment on RXF 393 renal, 74.2%; in the experiment with SF-268 CNS, 50.8%; in the experiment with SF-295 CNS, 57.8%; in the experiment on SF-539 CNS, 86.9%; in the experiment on UACC-257 melanoma it was 73.8%. In addition, the growth in the experiment with M14 melanoma was 41.2%.

Source of the values: PubChem BioAssay (NCI).
